Consider 19 compounds from PubChem BioAssay (NCATS).

SMILES strings stand for the structures. Records with an inconclusive call do not appear. Entries that show only a call come without a potency. Calls of active or inactive are those of the source. Calls come from the whole dose curve; as a rule, active = well fitted curve in the direction sought with a large enough effect; inconclusive = small, poorly fitted or top-dose-only effect, or another doubt; inactive = no such curve, though single readings can be large; an effect the other way counts as inactive or inconclusive.

The nature of test [1]: Primary qHTS for inhibitors of La Crosse Virus (LACV) - induced cell death in SH-SY5Y cells (AID 1508616).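 Note: top concentration of the series differs between compounds; higher means more rescue of cells from virus-induced death.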 Summed up: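 Readout was luminescence from ATPLite 1step added after a 6-day LACV infection (0.01 MOI) of SH-SY5Y cells that had received pin-transferred compound 24 hr after seeding.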
A general note: Quantitative high-throughput screening tests each substance at several concentrations.

Test [2] has as its target Calcium and integrin-binding protein 1 (Homo sapiens) (UniProt Q99828). Put plainly: Primary qHTS for Identification of Calcium Integrin Binding Protein 1 (CIB1) Competitor (AID 1508620).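 Note: GST tagged CIB1 binding a fluorescein labelled alphaIIb integrin peptide tracer; top concentration of the series differs between compounds.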 Summed up: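 Fluorescence polarization competition: CIB1-GST (1 uM final) preincubated with compound 15 min at room temperature, then FITC-labeled alphaIIb peptide (100 nM final) added for another 15 min. Polarization read at Ex 480/Em 540.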

Test [3] deals with Protein phosphatase 1D (Homo sapiens) (UniProt O15297). Briefly: Rhodamine-PBP qHTS Assay for Modulators of WT P53-Induced Phosphatase 1 (WIP1) (AID 1347425). Summed up:
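WIP1 (5 nM final) was preincubated with compound for 1 hour at room temperature. It then dephosphorylated 10 uM VEPPL-pS-QETFS peptide in Tris-HCl pH 7.5 with 30 mM MgCl2. Released Pi was detected by 10 uM Rh-PBP fluorescence (ex 525/em 598 nm) read at 1-min intervals for 11 min, as delta f1 - f0.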

The target is the same in test [4]. Briefly: RapidFire Mass Spectrometry qHTS Assay for Modulators of WT P53-Induced Phosphatase 1 (WIP1) (AID 1347424).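 Note: amount of dephosphorylated VEPPL-S-QETFS peptide product formed by WIP1; series mostly up to about 63 µM.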 Summed up: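 WIP1 (10 nM final) was preincubated 1 h at room temperature with compounds in Tris-HCl pH 7.5, 30 mM MgCl2, TCEP, EGTA, BSA; 2 uM VEPPL-pS-QETFS phosphopeptide was added for 5 min, quenched with formic acid, and dephosphorylated product quantified by RapidFire MS.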

The nature of test [5]: Counterscreen qHTS for small molecule stabilizers of the endoplasmic reticulum resident proteome: GLuc-NoTag assay (AID 1508627). Note: potency is the fitted concentration of half-maximal effect. Summed up: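 SH-SY5Y cells stably expressing constitutively secreted GLuc (no SERCaMP tag) were pre-incubated 5 h, treated with compound for 19 h, then 100 nM thapsigargin for 4 h at 37C; medium GLuc read by coelenterazine luminescence.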
The nature of test [6]: Confirmatory qHTS for small molecule stabilizers of the endoplasmic reticulum resident proteome: Secreted ER Calcium Modulated Protein (SERCaMP) assay (AID 1508628). Note: potency is the fitted concentration of half-maximal effect; nearly all actives have a fitted effect of over 40% in size. Summed up:
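We seeded SH-SY5Y-GLuc-SERCaMP cells, added compounds (three concentrations in the primary run, eleven up to 76.6 uM in confirmation), incubated 16 h, depleted ER calcium with thapsigargin, and read luciferase 4 h later.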

Test [7] in a line: Validation qHTS assay for inhibitors of Activation Induced Cytidine Deaminase (AID): UDG Counterscreen signal (AID 1347427). Summed up: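 Counterscreen read of UDG activity (2 U/mL, 4/3x) in the FRET deamination format with AID (1 uM, 4/3x), DJC20/DJC23 substrates (250 nM, 4x), 4 h at room temperature. NaOH stop, fluorescence at 560 ex/665 em.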
The target in test [8] is Single-stranded DNA cytosine deaminase (Homo sapiens) (UniProt Q9GZX7). Put plainly: Validation qHTS assay for inhibitors of Activation Induced Cytidine Deaminase (AID): AID signal (AID 1347429). In short, it runs like this:
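In this coupled qHTS, AID deaminates a FRET-labelled ssDNA substrate in the presence of UDG over 4 hr at room temperature. Compounds span up to 114 uM final.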

Test [9] deals with Calcium and integrin-binding protein 1 (Homo sapiens) (UniProt Q99828). Briefly: Validation qHTS for Identification of Calcium Integrin Binding protein 1 (CIB1) Competitor (AID 1508618). In short, it runs like this:
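Fluorescence polarization with 1 uM CIB1-GST and 100 nM FITC-alphaIIb peptide in HEPES pH 7.4, NaCl, 5 mM CaCl2, Tween20. Compounds at up to 114 uM final, preincubated with protein 15 min; read after 15 min more at RT.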

Chain of Calcium and integrin-binding protein 1 (Homo sapiens) (Q99828 whole entry, looked up): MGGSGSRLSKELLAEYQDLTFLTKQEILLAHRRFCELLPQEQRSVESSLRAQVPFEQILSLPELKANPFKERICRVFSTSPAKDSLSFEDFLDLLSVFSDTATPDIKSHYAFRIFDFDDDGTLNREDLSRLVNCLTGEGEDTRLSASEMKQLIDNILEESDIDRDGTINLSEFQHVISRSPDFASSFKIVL
Chain of Protein phosphatase 1D (Homo sapiens) (O15297 whole entry, looked up): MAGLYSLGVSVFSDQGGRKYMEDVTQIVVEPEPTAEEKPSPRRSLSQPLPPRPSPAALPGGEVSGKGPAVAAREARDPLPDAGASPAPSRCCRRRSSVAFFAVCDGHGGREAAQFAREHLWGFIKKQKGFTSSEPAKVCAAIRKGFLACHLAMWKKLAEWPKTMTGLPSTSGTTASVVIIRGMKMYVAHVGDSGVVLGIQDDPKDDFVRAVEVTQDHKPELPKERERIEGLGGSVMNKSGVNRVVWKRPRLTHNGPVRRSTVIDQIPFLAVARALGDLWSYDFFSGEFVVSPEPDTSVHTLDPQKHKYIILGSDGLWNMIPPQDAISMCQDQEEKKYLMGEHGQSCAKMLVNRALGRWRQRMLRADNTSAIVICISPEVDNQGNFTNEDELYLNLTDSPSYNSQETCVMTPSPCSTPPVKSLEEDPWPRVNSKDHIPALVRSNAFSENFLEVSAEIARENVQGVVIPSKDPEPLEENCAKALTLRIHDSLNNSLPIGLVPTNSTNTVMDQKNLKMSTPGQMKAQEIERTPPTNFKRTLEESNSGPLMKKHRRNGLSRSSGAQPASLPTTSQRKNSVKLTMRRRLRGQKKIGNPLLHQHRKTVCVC
Chain of Single-stranded DNA cytosine deaminase (Homo sapiens) (Q9GZX7 whole entry, looked up): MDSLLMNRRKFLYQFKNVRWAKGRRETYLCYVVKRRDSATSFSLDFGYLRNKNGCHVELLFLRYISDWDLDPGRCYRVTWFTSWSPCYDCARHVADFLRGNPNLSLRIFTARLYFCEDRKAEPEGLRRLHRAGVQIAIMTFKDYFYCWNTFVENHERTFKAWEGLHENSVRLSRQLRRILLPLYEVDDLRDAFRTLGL

For the compound `CC(=O)Nc1ncc([N+](=O)[O-])s1`, the call in [1] was inactive. Besides, the Potency result in test [2] is “inactive”.

Turning to `C#C[C@]1(OC(C)=O)CC[C@H]2[C@@H]3CCC4=C/C(=N/O)CC[C@@H]4[C@H]3CC[C@@]21CC`, the call in [3] and in test [1] was inactive. In addition, in [2], the Potency entry is “inactive”.

Turning to `CCO[C@@H]1O[C@H](C(COCc2ccccc2)OCc2ccccc2)[C@H](OCc2ccccc2)[C@H]1O` (stereo not given in full), the Potency entry in [4] and in test [2] was “inactive” each time. Moreover, in [1], the call was inactive.

For the compound `CCOC(=O)[C@H](CCc1ccccc1)N[C@@H](C)C(=O)N1[C@H](C(=O)O)C[C@@H]2CCC[C@@H]21`, the Potency result in test [4] and in test [2] was “inactive” each time. Also, the compound was classed as inactive in test [1].

Consider `CCN1/C(=C/C=C/c2sc3ccccc3[n+]2CC)Sc2ccccc21`, for which the call in test [3] and in [1] was inactive. Also, the Potency entry in test [2] is “inactive”.

Take `CCC(Cc1c(I)cc(I)c(N)c1I)C(=O)O` (stereo not given): the outcome in test [1] was inactive. The Potency entry in test [2] was “inactive”.

For `CC1(COc2ccc(CC3SC(=O)NC3=O)cc2)CCCCC1` (stereo not given), the compound was called inactive in test [1]. Also, in test [2], the Potency result is “inactive”.

In the case of `CN1CCN(C2=Nc3cc(F)ccc3Cc3ccccc32)CC1`, the Potency entry in test [4] and in test [2] was “inactive” in each case. For the same compound, in test [1], the compound was classed as inactive. Moreover, the Potency is 28.2 µM (active) in test [5] and 39.8 µM (active) in test [6].

Regarding `CCOC(=O)[C@H](CCc1ccccc1)N[C@@H](C)C(=O)N1[C@H](C(=O)O)C[C@H]2CCCC[C@@H]21`, the call in test [7], in [8], in [1] and in test [9] was inactive.

With `C=C[C@H]1CN2CC[C@H]1C[C@@H]2[C@@H](O)c1ccnc2ccc(OC)cc12`, the Potency entry in [4] and in test [5] was “inactive” each time. For the same compound, the outcome in [1] was inactive.

In the case of `NS(=O)(=O)c1cc2c(cc1Cl)NC(CC1CCCC1)NS2(=O)=O` (stereo not given), the call in test [1] was inactive. The Potency entry in test [2] is “inactive”.

As to `O=C1OC2(c3ccccc31)c1cc(Br)c(O)c(Br)c1Oc1c2cc(Br)c(O)c1Br`, the result in [1] was inactive. In addition, the Potency result in [2] and in test [5] was “inactive” throughout.

`CNCCc1ccccn1`: the Potency result in [4] and in [2] was “inactive” throughout. Further, in test [1], the call was inactive.

Consider `NC(N)=NN=C(/C=C/c1ccc([N+](=O)[O-])o1)/C=C/c1ccc([N+](=O)[O-])o1`, for which the result in test [1] was inactive. In test [2], the Potency entry was “inactive”.

For `O=C(O)C(Cc1cc(I)c(O)c(I)c1)c1ccccc1` (stereo not given), the compound was classed as inactive in test [3] and in [1]. Further, the Potency result in test [2] is “inactive”.

For `CCC1Nc2cc(Cl)c(S(N)(=O)=O)cc2S(=O)(=O)N1` (stereo not given), the Potency entry in [4] and in test [2] was “inactive” in each case. For the same compound, in test [1], the call was inactive.

With `CCCCCCCC/C=C\CCCCCCCCN`, the Potency entry in test [4] and in test [2] was “inactive” throughout. In addition, the outcome in test [1] was inactive.

Take `CC(=O)NCCCCCC(=O)O`: the Potency result in test [4] and in [2] was “inactive” throughout. For the same compound, the outcome in test [1] was inactive.

For `CN(C)CCOC(c1ccc(Cl)cc1)c1ccccn1` (stereo not given), the Potency result in test [4] and in test [2] was “inactive” each time. Also, the outcome in test [1] was inactive.
